Laboratory results from ChEMBL document CHEMBL5308504, “Tm Shift (DSF) assay results for EUbOPEN Chemogenomics Library” (2023).

Assays:
Conditions in all cases: Compound concentration 20.0 uM, Protein concentration 2.0 uM, Result type QC Liability
[1] = biological target: Tyrosine-protein kinase ABL1 (Homo sapiens) (UniProt P00519)
[2] = biological target: Casein kinase I isoform delta (Homo sapiens) (UniProt P48730)
[3] = biological target: Glycogen synthase kinase-3 beta (Homo sapiens) (UniProt P49841)
[4] = biological target: Mitogen-activated protein kinase 1 (Homo sapiens) (UniProt P28482)
[5] = biological target: T1, Aurora kinase A (Homo sapiens) (UniProt O14965)
T1 sequence (whole entry): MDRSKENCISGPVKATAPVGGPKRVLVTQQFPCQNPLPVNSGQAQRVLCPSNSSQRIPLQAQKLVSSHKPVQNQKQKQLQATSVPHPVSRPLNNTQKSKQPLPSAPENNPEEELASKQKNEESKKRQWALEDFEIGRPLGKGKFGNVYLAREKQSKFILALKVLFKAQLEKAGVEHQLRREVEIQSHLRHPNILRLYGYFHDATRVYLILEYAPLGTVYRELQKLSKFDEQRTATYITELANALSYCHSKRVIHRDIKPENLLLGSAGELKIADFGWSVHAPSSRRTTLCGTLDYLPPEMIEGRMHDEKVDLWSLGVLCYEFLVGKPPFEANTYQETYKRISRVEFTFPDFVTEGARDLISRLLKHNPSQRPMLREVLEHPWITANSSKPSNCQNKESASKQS

[6] = biological target: T2, Transcription intermediary factor 1-alpha (Homo sapiens) (UniProt O15164)
T2 sequence (whole entry): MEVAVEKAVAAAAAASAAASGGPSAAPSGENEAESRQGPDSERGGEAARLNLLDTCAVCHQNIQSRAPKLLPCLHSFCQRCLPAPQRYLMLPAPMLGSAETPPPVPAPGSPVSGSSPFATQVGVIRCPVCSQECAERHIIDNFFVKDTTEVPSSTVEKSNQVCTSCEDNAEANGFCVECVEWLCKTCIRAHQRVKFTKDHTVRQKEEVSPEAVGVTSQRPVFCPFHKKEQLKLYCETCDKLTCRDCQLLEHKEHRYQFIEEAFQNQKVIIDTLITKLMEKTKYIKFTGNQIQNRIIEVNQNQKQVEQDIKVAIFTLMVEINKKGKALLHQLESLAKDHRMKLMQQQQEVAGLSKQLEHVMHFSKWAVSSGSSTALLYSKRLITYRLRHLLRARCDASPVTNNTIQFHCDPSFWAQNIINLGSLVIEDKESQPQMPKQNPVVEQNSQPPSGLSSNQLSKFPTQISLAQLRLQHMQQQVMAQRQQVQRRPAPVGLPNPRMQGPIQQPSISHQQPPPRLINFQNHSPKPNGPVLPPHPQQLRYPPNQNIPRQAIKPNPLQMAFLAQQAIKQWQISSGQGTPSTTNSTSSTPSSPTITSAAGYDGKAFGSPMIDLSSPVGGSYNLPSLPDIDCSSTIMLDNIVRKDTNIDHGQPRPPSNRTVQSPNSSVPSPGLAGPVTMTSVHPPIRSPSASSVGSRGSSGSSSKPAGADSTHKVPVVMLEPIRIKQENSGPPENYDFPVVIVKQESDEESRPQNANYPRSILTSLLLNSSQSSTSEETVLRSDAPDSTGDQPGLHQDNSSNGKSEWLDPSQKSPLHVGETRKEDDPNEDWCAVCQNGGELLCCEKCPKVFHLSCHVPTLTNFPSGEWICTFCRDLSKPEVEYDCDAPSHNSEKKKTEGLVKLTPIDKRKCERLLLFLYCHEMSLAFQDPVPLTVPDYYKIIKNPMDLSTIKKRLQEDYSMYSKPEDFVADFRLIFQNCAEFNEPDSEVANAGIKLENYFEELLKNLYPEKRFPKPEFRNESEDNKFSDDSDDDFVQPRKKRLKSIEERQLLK

[7] = biological target: Cyclin-dependent kinase 2 (Homo sapiens) (UniProt P24941)

Chain of Glycogen synthase kinase-3 beta (Homo sapiens) (P49841 whole entry, looked up): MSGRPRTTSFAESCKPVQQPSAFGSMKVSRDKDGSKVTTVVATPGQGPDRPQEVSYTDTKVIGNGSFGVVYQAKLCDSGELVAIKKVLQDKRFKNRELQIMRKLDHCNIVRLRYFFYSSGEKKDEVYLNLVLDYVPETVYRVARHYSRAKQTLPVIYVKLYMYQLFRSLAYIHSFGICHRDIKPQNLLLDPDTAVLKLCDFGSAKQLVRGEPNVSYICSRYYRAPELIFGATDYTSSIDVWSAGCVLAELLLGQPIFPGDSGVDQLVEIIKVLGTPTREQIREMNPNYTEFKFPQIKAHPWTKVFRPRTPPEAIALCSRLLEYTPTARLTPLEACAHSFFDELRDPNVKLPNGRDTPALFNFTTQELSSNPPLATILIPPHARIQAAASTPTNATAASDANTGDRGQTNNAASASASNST
Chain of Mitogen-activated protein kinase 1 (Homo sapiens) (P28482 whole entry): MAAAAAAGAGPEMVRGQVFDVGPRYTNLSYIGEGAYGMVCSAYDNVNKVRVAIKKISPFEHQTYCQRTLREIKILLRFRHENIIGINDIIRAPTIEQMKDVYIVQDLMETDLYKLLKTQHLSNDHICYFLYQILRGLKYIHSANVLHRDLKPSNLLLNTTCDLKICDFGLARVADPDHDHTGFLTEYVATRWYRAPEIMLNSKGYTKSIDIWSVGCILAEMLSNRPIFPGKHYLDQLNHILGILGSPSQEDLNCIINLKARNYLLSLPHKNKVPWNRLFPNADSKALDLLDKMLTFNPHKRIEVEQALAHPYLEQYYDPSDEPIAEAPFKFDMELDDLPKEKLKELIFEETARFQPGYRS
Chain of Tyrosine-protein kinase ABL1 (Homo sapiens) (P00519 whole entry, canonical isoform): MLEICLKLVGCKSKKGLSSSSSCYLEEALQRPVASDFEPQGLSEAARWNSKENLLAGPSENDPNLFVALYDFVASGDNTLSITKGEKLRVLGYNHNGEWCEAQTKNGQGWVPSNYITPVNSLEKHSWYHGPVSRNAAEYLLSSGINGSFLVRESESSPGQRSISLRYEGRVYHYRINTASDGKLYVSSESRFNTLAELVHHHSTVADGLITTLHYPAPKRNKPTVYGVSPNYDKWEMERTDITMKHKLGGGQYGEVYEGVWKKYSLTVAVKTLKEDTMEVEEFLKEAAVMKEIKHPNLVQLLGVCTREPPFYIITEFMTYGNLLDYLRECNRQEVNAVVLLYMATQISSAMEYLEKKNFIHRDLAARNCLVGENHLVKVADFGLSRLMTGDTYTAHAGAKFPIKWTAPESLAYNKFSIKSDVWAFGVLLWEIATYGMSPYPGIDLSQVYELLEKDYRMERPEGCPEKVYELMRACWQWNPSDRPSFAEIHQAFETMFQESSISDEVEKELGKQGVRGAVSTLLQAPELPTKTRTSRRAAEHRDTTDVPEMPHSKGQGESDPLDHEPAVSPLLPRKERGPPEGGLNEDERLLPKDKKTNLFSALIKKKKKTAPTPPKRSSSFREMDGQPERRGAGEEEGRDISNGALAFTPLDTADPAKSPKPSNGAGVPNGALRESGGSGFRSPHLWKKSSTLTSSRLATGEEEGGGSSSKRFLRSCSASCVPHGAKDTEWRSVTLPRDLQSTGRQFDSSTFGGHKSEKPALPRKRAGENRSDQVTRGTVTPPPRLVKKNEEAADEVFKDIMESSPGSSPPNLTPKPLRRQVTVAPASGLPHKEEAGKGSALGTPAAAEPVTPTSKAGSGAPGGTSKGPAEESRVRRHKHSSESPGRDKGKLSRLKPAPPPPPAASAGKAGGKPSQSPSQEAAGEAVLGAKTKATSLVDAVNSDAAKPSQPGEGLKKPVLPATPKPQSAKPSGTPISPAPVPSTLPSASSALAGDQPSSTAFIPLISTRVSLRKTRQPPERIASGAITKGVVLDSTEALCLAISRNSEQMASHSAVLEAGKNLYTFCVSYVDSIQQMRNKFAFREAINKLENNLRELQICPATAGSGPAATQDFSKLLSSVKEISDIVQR
Chain of Casein kinase I isoform delta (Homo sapiens) (P48730 whole entry, looked up, canonical isoform): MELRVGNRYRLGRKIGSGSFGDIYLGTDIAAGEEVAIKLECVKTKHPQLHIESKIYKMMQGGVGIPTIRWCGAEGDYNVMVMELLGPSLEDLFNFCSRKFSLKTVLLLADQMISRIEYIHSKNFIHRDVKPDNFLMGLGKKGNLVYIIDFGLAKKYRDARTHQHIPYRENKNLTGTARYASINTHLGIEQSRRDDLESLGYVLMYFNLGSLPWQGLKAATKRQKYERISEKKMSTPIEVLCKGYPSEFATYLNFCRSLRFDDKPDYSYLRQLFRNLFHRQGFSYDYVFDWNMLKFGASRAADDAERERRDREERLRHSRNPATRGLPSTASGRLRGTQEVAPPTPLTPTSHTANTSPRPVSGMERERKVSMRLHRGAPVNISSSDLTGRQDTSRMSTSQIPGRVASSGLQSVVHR

SMILES	ΔTm [1] [°C]	ΔTm [2] [°C]	ΔTm [3] [°C]	ΔTm [4] [°C]	ΔTm [5] [°C]	ΔTm [6] [°C]	ΔTm [7] [°C]
OCC1OC(n2cnc3cc(Cl)c(Cl)cc32)C(O)C1O (centres undefined)	0.32	1.91	0.18	0.27	0.42	-1.91	–
C=CC(=O)N1CCC[C@@H](n2nc(-c3ccc(Oc4ccccc4)cc3)c3c(N)ncnc32)C1	2.63	0.7	-1.96	-6.31	6.21	-4.01	0.83
CS(=O)(=O)c1ccc(-c2cnc(N)c(C(=O)Nc3ccccc3)n2)cc1	0.67	-0.19	3.54	0.38	0.45	-1.74	0.23
N[C@H](C(=O)O)[C@@H]1CC(Cl)=NO1	-0.08	0.22	0.23	0.14	-0.37	-0.82	0.85
C[C@]12CC[C@@H]3c4ccc(C(N)=O)cc4CC[C@H]3[C@@H]1CC=C2c1cncc(F)c1	0.15	-4.77	0	0.35	2.37	0.2	-0.32
C[C@@H](CN1CC[C@@]2(C)c3cccc(O)c3C[C@@H]1C2(C)C)OCc1ccccc1	-0.13	0.25	-1.13	0.48	0.13	0.17	0.59
CCC(=O)O[C@@H](OP(=O)(CCCCc1ccccc1)CC(=O)N1C[C@H](C2CCCCC2)C[C@H]1C(=O)O)C(C)C (some centres undefined)	0.01	-0.25	-0.61	0.22	-1.22	-3.14	0.46
Cc1cc(Cl)ccc1S(=O)(=O)NC[C@H]1C2CCC(CC2)[C@@H]1/C=C\CCCC(=O)O	-0.05	-0.27	-1.54	0.13	-0.34	-0.51	-0.53
COP(=O)(CCC(N)C(=O)O)Oc1cccc(CC(=O)O)c1 (centres undefined)	-0.06	0.36	-0.02	0.13	-0.17	0.32	0.07
Cc1nnc2n1-c1sc3c(c1C(c1ccccc1Cl)=NC2)CC(C(=O)N1CCOCC1)C3 (centres undefined)	0.38	0.02	-0.24	0.25	0.1	0.23	1.08
O=C1CCC(N2Cc3cc(CNC(=O)C(F)(F)c4ccc(Cl)cc4)ccc3C2=O)C(=O)N1 (centres undefined)	0.53	0.06	0.18	0.34	-0.46	-0.96	0.76
C[C@H](CCC(=O)O)[C@H]1CC[C@H]2[C@@H]3CC[C@@H]4C[C@H](O)CC[C@]4(C)[C@H]3CC[C@]12C	-0.82	-3.52	-3.06	-0.88	-4.37	-5.96	-1.65
Cc1nnc2n1-c1sc3c(c1C(c1ccccc1Cl)=NC2)C[C@@H](C(=O)N1CCOCC1)C3	0.78	0.17	0.5	0.3	0.11	-0.75	0.74
COc1ccc(OC(=O)N(CC(=O)O)Cc2ccc(OCCc3nc(-c4ccccc4)oc3C)cc2)cc1	0.16	0.56	-1.96	0.18	-0.93	-4.78	-0.27
CCN(CC)CCO[C@H]1CC[C@@]2(C)C(=CC[C@@H]3[C@@H]2CC[C@]2(C)C(=O)CC[C@@H]32)C1	0.26	-0.08	-0.11	0.35	-0.37	-0.77	0.63
Cc1ccc2c(N)c(C(=O)NC3CCc4cc(N5CC6CCC(C5)N6)ccc4C3)sc2n1 (centres undefined)	0.14	0.27	-0.23	0.3	-0.05	-1.89	-0.27
C=CC(=O)Nc1cc(-c2nn(C3CCC(N4CCN(C(C)=O)CC4)CC3)c3ncnc(N)c23)ccc1Oc1ccccc1 (centres undefined)	0.84	0.89	-1.12	0.34	4.07	-1.68	0.18
CO[C@H](C)CN1CC[C@]2(C)c3cccc(O)c3C[C@H]1C2(C)C	0.1	0.27	-0.29	-0.17	-0.21	0.19	0.52
COc1ccc(-n2nc(C(F)(F)F)cc2-c2ccc(Cl)cc2)cc1	0.2	0.03	-0.24	0.69	-0.08	-0.34	1.23
C[C@@H]1CC[C@@]2(OC1)O[C@H]1[C@@H](O)[C@H]3[C@@H]4CC[C@H]5C[C@@H](O[C@@H]6O[C@H](CO)[C@H](O[C@@H]7O[C@H](CO)C(O)[C@H](O[C@@H]8OC[C@@H](O)[C@H](O)[C@H]8O)[C@H]7O[C@@H]7O[C@H](CO)[C@H](O)[C@H](O[C@@H]8O[C@H](CO)[C@@H](O)[C@H](O)[C@H]8O)[C@H]7O)[C@H](O)[C@H]6O)[C@H](O)C[C@]5(C)[C@H]4CC[C@]3(C)[C@H]1[C@@H]2C (some centres undefined)	0.2	0.07	-0.93	0.27	-0.73	-3.45	0.55

SMILES	ΔTm [1] [°C]	ΔTm [2] [°C]	ΔTm [3] [°C]	ΔTm [4] [°C]	ΔTm [5] [°C]	ΔTm [6] [°C]	ΔTm [7] [°C]
CCCn1cc(-c2cc(C3C(=O)N(CC)c4ccc(C(F)(F)F)cc4N(c4ccccc4)C3=O)cc(OC)c2O)cn1 (centres undefined)	-0.36	0.47	-1.32	-7.84	0.54	0.28	1.16
COc1nc2ccc([C@@](O)(c3ccc(Cl)cc3)c3cncn3C)cc2c(Cl)c1Cc1ccc(-n2cccn2)cc1	-0.22	-0.84	-1.9	-0.39	-0.59	-0.54	-0.1
CCOP(=O)(OCC)C(=Cc1cc(C(C)(C)C)c(O)c(C(C)(C)C)c1)P(=O)(OCC)OCC	-0.09	0.17	-0.29	0.15	-1.17	-3.9	0.15
C[C@@H](CO)CCC[C@@H](C)[C@H]1CC[C@H]2[C@@H]3CC=C4C[C@@H](O)CC[C@]4(C)[C@H]3CC[C@]12C	0.11	0.59	-0.96	0.35	-1.67	-3	0.17
CN(C(=O)CCOCCOCCOCCOCCNc1cccc2c1C(=O)N(C1CCC(=O)NC1=O)C2=O)[C@H]1CC[C@@]2(C)[C@@H](CC[C@@H]3[C@@H]2CC[C@]2(C)[C@@H](c4ccc5ccncc5c4)CC[C@@H]32)C1 (some centres undefined)	1.62	-6.92	2.49	-1.53	-1.77	0	0.45
C=C[C@@]12CCc3cc(O)ccc3[C@H]1CC[C@@]1(C)[C@H]2CC[C@@H]1O	0.27	0.08	1.27	0.21	0	-0.42	0.21
C[C@H](CCC(=O)O)[C@H]1CC[C@H]2[C@@H]3[C@@H](O)C[C@@H]4C[C@H](O)CC[C@]4(C)[C@H]3CC[C@]12C	0.07	0.77	-0.56	0.29	-1.74	-2.12	0.52
CO[C@@H](C)CN1CC[C@]2(C)c3cc(O)ccc3C[C@H]1C2(C)C	0.73	0.53	-0.14	0.27	-0.25	0.53	0.61
CN1CCN(C(=O)Cc2ccc(N/C(=C3\C(=O)Nc4cc(Cl)ccc43)c3ccccc3)cc2)CC1	8.52	1.29	6.21	-0.19	1.19	-2.36	1.7
CO[C@H](C)CN1CC[C@@]2(C)c3ccc(O)cc3C[C@@H]1C2(C)C	0.21	0.29	-0.8	0.34	0.3	0.33	-0.28
CC[C@H]1[C@@H](O)[C@@H]2[C@H](CC[C@]3(C)[C@@H]([C@H](C)CCC(=O)O)CC[C@@H]23)[C@@]2(C)CC[C@@H](O)C[C@@H]12	-0.12	0.56	-0.92	-0.09	-1.71	-1.62	-0.27
Cc1nnc2n1-c1sc3c(c1C(c1ccccc1Cl)=NC2)C[C@H](C(=O)N1CCOCC1)C3	0.62	0.25	0.26	0.42	-0.08	-0.99	0.85
C=CC(=O)Nc1ccc2[nH]c(=O)n(C3CCN(Cc4ccc(-c5ccc6c(c5)NC(=O)CO6)cc4)CC3)c2c1	0.74	0.68	3.14	0.64	1.01	-2.17	-0.1
Cn1ncc(-c2nc(N[C@H]3CC[C@H](N)CC3)ncc2Cl)c1CC1CC1	0.41	9.79	9.59	2.41	2.45	-3.6	12.7
Clc1ccccc1C(c1ccccc1)(c1ccccc1)n1cccn1	0.43	-0.01	-0.43	0.22	-0.47	-0.54	0.09
O=C(NCCN1CCC2(CC1)C(=O)NCN2c1cccc(F)c1)c1ccc2ccccc2c1	-0.28	0.58	-0.14	0.08	0.16	0.18	0.17
CNC(=O)c1cc(C(=O)NC2CC2)cn(Cc2ccccc2)c1=O	0.07	-0.04	-0.41	0.38	-0.78	-0.29	0.96
CNc1nc(-c2cc(C(=O)N3CCN(Cc4ccc(Cl)cc4)CC3)c(Cl)cn2)cs1	-0.06	0.17	0.59	0.23	-0.18	0.39	0.89
Cc1nnc2n1-c1sc(CCC(=O)N3CCOCC3)cc1C(c1ccccc1Cl)=NC2	0.15	0.34	-0.2	0.13	0.01	0.29	0.99
CCN1C(=O)C(c2cccc(C(=O)O)c2)C(=O)N(c2ccccc2)c2cc(C(F)(F)F)ccc21 (centres undefined)	-0.5	0.29	-1.43	0.17	-0.25	0.23	-0.13
